According to the supplement of paper PMC11732987, “Enantioselective OTUD7B fragment discovery through chemoproteomics screening and high-throughput optimisation” (Communications Chemistry, 2025):

Legend:
Assay in all cases: log2 ratio of Biotin-Ahx-Ub-VS probe labelling (fragment/DMSO); higher = less target engagement (more negative = stronger competition), active = hit call of the paper (q ≤ 0.05, log2 ratio ≤ -1)
Conditions in all cases: compound concentration: 200 uM; treatment time: 3 h
[1] = target: USP34 (UniProt Q70CQ2)
Chain of USP34 (Q70CQ2 whole entry, the tested form may be a part): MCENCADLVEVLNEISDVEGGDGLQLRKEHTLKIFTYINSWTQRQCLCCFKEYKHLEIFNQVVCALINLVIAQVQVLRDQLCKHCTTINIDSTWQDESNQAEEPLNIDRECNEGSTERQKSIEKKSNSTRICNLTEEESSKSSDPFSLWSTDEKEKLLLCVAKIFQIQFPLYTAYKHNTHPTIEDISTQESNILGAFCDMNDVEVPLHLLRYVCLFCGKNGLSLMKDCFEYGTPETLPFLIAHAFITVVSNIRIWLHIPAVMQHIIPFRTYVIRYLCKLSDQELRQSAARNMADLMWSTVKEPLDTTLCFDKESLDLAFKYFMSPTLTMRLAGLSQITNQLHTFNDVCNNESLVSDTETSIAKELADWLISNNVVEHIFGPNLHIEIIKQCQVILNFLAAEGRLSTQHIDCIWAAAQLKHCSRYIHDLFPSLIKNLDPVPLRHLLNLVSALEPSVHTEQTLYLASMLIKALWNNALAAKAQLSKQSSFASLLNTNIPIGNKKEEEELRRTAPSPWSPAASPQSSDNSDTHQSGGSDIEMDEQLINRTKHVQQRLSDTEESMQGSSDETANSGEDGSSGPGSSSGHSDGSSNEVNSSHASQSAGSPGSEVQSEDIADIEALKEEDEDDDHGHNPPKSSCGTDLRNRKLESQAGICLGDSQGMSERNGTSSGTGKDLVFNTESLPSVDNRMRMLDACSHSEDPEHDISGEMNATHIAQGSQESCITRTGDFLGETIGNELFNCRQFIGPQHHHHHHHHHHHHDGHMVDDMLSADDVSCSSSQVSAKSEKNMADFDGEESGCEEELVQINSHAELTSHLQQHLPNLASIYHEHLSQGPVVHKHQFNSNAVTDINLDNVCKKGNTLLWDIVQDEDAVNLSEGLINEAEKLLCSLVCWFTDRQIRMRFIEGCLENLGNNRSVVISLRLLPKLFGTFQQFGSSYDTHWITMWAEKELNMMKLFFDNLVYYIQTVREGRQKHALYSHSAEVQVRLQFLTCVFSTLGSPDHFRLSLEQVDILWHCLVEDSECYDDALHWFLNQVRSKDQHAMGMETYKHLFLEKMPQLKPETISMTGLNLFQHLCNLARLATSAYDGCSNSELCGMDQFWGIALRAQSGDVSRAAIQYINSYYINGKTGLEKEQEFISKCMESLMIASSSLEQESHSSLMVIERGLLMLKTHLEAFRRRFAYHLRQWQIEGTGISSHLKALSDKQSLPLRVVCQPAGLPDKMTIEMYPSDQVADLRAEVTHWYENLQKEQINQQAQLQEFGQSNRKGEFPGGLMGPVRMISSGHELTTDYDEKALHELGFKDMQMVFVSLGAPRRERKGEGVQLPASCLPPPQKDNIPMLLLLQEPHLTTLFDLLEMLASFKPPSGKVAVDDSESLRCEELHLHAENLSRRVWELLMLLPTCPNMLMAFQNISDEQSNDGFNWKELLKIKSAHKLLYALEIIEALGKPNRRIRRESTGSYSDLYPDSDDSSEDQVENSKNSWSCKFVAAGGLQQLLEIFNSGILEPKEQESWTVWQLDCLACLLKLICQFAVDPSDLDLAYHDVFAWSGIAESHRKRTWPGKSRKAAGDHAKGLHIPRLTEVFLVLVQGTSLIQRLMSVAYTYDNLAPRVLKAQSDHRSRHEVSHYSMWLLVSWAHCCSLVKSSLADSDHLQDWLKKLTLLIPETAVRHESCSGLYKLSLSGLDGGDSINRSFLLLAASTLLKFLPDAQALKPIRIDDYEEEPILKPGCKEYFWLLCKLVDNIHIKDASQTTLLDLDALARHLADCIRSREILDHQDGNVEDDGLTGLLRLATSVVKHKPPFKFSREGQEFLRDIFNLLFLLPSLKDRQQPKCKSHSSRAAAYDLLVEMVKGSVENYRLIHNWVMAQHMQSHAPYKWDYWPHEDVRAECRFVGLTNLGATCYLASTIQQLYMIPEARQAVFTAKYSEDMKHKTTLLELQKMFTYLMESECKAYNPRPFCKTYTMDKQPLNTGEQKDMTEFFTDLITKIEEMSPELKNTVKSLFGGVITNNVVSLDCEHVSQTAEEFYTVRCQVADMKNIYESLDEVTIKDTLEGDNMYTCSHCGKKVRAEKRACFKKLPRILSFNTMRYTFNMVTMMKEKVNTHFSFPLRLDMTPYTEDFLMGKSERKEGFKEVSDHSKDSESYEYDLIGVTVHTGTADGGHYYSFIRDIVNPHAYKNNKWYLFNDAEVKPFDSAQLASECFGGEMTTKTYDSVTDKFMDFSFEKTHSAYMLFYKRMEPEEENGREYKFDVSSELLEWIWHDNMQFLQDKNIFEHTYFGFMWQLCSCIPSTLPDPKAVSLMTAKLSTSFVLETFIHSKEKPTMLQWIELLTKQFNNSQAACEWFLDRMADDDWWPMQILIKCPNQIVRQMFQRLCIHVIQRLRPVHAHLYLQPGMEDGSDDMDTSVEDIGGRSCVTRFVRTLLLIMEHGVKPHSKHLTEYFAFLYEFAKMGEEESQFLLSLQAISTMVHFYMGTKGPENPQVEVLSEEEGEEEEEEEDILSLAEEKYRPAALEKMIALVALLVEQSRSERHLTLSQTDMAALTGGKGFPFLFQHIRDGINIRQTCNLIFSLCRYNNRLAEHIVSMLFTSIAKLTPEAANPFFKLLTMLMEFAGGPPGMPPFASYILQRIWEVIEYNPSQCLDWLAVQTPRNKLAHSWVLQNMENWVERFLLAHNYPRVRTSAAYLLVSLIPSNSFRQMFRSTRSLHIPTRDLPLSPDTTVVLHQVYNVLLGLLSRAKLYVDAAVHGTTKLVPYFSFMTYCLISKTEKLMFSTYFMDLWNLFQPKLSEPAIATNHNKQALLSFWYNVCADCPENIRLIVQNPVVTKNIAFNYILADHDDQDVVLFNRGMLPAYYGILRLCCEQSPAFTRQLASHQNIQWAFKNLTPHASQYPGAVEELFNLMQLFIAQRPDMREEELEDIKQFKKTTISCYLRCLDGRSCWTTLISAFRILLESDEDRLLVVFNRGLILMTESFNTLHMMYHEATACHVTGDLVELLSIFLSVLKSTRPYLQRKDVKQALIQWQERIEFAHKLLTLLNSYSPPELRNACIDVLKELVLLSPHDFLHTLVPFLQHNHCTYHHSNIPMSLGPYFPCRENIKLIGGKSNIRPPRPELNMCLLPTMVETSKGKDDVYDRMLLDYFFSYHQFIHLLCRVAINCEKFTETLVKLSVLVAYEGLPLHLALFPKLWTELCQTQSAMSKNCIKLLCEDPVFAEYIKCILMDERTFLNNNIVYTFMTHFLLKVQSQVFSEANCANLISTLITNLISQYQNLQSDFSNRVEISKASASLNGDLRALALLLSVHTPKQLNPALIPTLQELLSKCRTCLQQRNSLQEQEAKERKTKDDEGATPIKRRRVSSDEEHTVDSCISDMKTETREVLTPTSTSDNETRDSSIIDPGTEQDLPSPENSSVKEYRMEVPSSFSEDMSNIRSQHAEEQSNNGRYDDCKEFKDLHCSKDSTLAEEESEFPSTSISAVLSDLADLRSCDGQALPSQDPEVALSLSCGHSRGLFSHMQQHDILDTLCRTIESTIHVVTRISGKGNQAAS
Method in brief: (§1)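 Average log2 ratios of fragment over vehicle were obtained by unpaired t-test from global-median-normalised Spectronaut label-free quantities. Proteins with ≥2 unique peptides were included. HEK293T lysate (495 µg per sample) was treated in triplicate with fragment at 200 µM or vehicle for 3 h, then with Biotin-Ahx-Ub-VS at 0.5 µM final for 1 h, and labelled DUBs were NeutrAvidin-enriched and run by diaPASEF LC-MS/MS.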

[2] = target: T1, USP36 (UniProt Q9P275)
T1 sequence (whole entry): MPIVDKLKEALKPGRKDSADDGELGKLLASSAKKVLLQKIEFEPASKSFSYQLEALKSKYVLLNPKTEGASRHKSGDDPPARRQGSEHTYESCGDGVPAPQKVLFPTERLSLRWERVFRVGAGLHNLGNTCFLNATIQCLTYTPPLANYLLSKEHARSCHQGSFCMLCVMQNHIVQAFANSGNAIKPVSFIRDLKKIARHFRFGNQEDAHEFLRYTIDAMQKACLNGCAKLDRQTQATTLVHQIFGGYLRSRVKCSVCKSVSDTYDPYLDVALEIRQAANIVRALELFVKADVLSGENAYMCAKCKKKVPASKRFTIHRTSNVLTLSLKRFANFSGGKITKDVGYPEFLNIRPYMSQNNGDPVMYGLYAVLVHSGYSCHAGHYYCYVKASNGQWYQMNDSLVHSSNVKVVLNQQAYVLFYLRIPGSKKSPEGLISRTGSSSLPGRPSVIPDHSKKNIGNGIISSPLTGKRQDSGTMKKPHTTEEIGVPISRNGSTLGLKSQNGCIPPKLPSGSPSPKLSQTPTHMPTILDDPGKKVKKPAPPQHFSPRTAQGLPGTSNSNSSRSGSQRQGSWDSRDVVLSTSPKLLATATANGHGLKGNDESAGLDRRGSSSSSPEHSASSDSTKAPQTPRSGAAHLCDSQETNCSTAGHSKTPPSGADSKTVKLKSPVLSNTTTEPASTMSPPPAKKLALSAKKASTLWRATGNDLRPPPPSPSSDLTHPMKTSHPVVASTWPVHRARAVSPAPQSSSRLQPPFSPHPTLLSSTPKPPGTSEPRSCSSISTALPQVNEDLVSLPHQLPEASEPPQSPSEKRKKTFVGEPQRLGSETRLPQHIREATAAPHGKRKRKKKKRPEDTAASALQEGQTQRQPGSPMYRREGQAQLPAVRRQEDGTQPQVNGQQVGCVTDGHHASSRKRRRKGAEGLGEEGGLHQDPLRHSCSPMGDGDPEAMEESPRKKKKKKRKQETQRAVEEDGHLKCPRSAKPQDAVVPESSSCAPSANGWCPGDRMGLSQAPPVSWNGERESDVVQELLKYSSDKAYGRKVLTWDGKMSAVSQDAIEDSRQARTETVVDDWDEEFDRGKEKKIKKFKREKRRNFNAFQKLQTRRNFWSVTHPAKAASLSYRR
Method in brief: as §1

[3] = target: T2, USP38 (UniProt Q8NB14)
T2 sequence (whole entry): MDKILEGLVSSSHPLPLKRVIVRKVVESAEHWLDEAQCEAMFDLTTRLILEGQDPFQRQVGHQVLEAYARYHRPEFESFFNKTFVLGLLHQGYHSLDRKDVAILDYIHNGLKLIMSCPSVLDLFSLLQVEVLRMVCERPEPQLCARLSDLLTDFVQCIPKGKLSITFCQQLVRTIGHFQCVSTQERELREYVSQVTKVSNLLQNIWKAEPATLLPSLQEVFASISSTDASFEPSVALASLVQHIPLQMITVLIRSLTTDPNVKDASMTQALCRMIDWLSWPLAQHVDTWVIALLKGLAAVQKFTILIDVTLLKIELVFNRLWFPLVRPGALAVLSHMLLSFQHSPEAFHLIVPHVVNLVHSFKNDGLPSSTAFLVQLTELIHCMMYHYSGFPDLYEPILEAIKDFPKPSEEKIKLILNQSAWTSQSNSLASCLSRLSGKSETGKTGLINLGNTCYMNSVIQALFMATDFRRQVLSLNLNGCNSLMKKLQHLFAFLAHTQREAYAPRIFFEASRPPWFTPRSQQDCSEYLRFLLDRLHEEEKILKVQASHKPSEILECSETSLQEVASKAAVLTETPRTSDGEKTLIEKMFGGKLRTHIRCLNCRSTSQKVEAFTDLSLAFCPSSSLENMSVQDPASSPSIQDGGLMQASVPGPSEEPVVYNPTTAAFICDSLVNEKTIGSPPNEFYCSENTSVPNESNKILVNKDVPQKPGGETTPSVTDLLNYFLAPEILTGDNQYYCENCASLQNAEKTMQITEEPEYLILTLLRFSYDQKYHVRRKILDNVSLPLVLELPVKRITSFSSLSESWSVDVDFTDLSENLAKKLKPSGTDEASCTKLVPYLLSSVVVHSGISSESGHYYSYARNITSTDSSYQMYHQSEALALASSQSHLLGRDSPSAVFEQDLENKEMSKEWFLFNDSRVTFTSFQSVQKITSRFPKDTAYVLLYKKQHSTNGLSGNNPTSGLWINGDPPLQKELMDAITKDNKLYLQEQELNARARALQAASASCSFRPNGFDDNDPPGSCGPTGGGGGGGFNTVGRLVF
Method in brief: as §1

[4] = target: T3, USP39 (UniProt Q53GS9)
T3 sequence (whole entry): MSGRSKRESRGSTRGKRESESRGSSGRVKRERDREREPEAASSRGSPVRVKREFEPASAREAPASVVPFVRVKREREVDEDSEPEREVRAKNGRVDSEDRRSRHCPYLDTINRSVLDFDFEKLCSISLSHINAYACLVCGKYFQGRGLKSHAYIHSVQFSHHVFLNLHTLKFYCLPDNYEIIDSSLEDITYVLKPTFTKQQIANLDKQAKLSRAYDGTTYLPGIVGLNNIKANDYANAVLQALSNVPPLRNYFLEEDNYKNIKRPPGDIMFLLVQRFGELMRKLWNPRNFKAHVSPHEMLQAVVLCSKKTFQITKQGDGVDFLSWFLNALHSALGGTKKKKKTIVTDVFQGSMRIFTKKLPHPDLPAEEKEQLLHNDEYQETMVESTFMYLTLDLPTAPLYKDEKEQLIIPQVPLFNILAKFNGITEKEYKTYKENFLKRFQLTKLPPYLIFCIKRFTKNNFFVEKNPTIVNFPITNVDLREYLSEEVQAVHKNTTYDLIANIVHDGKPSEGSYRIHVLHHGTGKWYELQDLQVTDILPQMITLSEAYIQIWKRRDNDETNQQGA
Method in brief: as §1

[5] = target: T4, USP4 (UniProt Q13107)
T4 sequence (whole entry): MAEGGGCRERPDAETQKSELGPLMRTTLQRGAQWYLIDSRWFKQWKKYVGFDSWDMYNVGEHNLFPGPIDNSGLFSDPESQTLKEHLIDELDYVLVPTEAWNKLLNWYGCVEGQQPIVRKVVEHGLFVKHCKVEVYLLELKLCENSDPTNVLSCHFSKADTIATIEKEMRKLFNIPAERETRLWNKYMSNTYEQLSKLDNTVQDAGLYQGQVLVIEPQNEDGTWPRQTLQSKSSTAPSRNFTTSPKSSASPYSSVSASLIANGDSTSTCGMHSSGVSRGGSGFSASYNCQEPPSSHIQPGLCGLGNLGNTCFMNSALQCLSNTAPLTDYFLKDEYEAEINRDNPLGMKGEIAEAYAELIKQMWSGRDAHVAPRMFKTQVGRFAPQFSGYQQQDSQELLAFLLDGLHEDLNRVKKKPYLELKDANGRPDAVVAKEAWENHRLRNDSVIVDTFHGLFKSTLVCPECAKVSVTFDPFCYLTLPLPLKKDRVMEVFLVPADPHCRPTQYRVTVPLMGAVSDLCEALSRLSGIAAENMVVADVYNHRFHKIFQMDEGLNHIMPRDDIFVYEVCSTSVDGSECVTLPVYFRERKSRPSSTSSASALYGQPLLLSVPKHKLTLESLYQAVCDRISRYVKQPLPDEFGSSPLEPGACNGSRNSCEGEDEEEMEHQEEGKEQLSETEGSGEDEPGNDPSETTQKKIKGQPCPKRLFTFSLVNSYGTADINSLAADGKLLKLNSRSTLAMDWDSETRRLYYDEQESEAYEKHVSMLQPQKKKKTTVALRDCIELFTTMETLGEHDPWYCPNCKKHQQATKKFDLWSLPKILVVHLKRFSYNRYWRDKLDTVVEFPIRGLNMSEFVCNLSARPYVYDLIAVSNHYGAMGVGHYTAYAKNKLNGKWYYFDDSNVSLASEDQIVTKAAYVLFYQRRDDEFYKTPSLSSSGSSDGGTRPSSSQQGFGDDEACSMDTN
Method in brief: as §1

Measured: log2 ratio of Biotin-Ahx-Ub-VS probe labelling

O=C(CCl)N1CCc2ccccc2C(O)C1 (stereo not given)
inactive: [1] -0.224 | [2] -0.441 | [3] -0.0535 | [4] 0.0381 | [5] -0.274
